The results in this text go back to PubChem BioAssay (NCATS).

Experiment [1] addresses Lysosomal acid glucosylceramidase (Homo sapiens) (UniProt P04062). The experiment in a line: Glucocerebrosidase-p2 (AID 348; in the data active means potency below about 10 µM; further: potency means the concentration at half of the fitted maximal effect). To be noted: purified GBA, blue fluorogenic substrate, 40 min. A digest of the protocol:
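Compounds titrated from 0.6 nM upwards against 0.2 nM enzyme in pH 5.9 citric acid/KH2PO4, taurocholate, tween-20; blue fluorogenic substrate 80 uM, 40 min room temperature, stopped and read Ex 365/Em 440 for AC50.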

A short description of experiment [2]: AP1 Signaling Pathway (AID 357). Further: on the % scale 0 is the no-effect control and ±100 the full control effect. The note with it: ME-180 AP-1-bla reporter, EGF-induced, beta-lactamase ratio, 5 h; at 7.69 µM (top of the series) unless noted. A digest of the protocol: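 Titration-series screen for positive or negative modulators of EC50 EGF-induced signaling in ME-180 cells carrying an AP-1-driven beta-lactamase reporter. After 5 hours at 37 degrees Celsius, CCF4 460nm/530nm emission ratio gave %Activity; AC50 values derived.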

In experiment [3] the target is Cytochrome P450 1A2 (Homo sapiens) (UniProt P05177). Description: p450-cyp1a2 (AID 410; calls by dose curve; further: potency means the concentration at half of the fitted maximal effect;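 on activity change, negative = inhibition: -100% = full effect of reference inhibitor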). The note with it: recombinant CYP1A2, luciferin-ME demethylation, luminescence; series mostly up to 57 µM. A digest of the protocol: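 Luminescent readout of luciferin formed from Luciferin-ME by human CYP1A2; data normalized against complete inhibition by 57 uM furafylline. Enzyme 20nM, substrate 100uM at Km, 100mM KPO4 buffer, 60 min reaction at room temperature.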
Cytochrome P450 1A2 (Homo sapiens), sequence (P05177 whole entry, looked up): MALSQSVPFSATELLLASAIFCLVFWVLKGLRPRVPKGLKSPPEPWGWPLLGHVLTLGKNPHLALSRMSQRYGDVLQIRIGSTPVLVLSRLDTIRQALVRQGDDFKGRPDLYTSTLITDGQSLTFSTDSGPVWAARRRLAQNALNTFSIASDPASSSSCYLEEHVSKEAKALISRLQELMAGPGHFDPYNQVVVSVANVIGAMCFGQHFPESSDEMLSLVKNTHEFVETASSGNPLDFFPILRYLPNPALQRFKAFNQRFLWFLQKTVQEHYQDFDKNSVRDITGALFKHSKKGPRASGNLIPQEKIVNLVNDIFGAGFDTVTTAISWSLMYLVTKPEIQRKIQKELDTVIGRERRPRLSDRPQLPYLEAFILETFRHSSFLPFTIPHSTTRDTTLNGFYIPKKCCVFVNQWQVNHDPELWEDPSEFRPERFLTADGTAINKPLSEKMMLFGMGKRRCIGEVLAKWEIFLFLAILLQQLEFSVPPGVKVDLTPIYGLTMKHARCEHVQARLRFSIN

Experiment [4] can be described thus: NFAT Signaling Pathway (AID 444).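 Further: carbachol stimulus at about its EC50 of 1 µM final; on the % scale 0 is the no-effect control and ±100 the full control effect.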 To be noted: Jurkat NFAT-bla M1, carbachol, beta-lactamase ratio, 5 h; at 7.69 µM (top of the series) unless noted. The gist of the method:
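Read-out: CCF4 FRET ratio (460 nm/530 nm) after 1 h RT dye loading, used for %activity and AC50 from titration series. Cells: Jurkat NFAT-β-lactamase/M1 line, treated with compound plus 1 uM carbachol for 5 h, 37 °C.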

Experiment [5] deals with Glucocorticoid receptor (Homo sapiens) (UniProt P04150). The experiment in a line: GR-GFP Redistribution (AID 450;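 active means compounds whose dose series gives a full or clear partial fitted curve of increased nuclear translocation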; further: potency means the concentration at half of the fitted maximal effect). To be noted: U2OS GR-GFP nuclear translocation, laser cytometry, 2 h.
Glucocorticoid receptor (Homo sapiens), sequence (P04150 whole entry, looked up, the tested form may be a part): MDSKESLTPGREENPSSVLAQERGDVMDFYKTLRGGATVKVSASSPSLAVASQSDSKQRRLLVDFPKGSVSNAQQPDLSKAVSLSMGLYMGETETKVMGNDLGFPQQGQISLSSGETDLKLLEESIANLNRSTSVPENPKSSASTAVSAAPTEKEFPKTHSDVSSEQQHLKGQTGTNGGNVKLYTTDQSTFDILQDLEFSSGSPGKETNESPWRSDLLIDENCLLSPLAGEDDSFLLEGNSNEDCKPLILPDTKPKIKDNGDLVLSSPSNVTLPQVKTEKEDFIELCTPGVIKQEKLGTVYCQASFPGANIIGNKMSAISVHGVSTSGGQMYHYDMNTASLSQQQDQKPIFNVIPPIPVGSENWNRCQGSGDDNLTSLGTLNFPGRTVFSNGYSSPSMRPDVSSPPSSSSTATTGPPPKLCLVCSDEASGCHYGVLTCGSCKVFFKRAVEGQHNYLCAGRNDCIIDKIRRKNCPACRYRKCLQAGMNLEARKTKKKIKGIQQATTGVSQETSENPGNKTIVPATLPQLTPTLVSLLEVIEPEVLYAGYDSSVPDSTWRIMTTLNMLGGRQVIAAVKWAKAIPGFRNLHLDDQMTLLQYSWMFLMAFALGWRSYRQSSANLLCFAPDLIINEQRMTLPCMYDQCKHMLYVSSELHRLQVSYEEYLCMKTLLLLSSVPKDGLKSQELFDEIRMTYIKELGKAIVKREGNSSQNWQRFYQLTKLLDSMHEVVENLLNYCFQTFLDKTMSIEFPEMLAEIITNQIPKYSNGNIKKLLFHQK
Experiment [6] shares this target. Description: GR-EFC Redistribution (AID 451; calls by dose curve; further: potency means the concentration at half of the fitted maximal effect). To be noted: CHO-K1 GR-EFC translocation, beta-gal luminescence, 2 h. The gist of the method: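 Translocation of GR-ED fusion to nuclear EA restores b-gal, read by luminescence after 1 h room-temperature detection. Engineered CHO-K1 biosensor cells, 1,000/well, exposed 2 h at 37 C to titrations up to 46 uM final.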
The target in experiment [7] is Mitogen-activated protein kinase 10 (Mus musculus) (UniProt Q61831). The experiment in a line: JNK3 AlphaScreen Assay (AID 530).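 Further: kinase came from lysate of stimulated human HepG2 cells; signal reports phosphorylation of biotinylated GST-cJun 1-79 at Ser73 with 10 µM ATP; on the % scale 0 is the no-effect control and ±100 the full control effect.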 To be noted: JNK3 lysate, c-Jun phosphorylation; series mostly up to 57.1 µM. A digest of the protocol:
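Compound titrations were preincubated 15 minutes at room temperature with substrate, antibody and pre-activated JNK3-containing HepG2 lysate. Reactions were started with 10 uM ATP and stopped with EDTA-containing bead buffer for AlphaScreen detection.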
A general note: Bead proximity is the source of the signal in Alpha formats.

The target in experiment [8] is 3',5'-cyclic-AMP phosphodiesterase 4B (Homo sapiens) (UniProt Q07343). The experiment in a line: qHTS Assay for Inhibitors of PDE-IV (AID 607; active means well fitted activation curve with a large enough effect in the main read-out, with a control signal flat, not every such curve was filed as active; further: % of control where 0% means no effect). The note with it: HEK293 ACTOne CNG channel cells, membrane potential fluorescence; series mostly up to 22.9 µM. The gist of the method:
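Live HEK293 cells with a modified cyclic nucleotide-gated (CNG) channel report intracellular cAMP via membrane-potential dye fluorescence (ex 535/em 590 nm). Endogenous PDE-IV was targeted. Compounds were tested at up to 22.9 uM final; RO 20-1724 100 uM served as control.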
(In general: qHTS replaces the single test concentration by a dilution series.)

The target of experiment [9] is Cytochrome P450 3A4 (Homo sapiens) (UniProt P08684). Description: qHTS Assay for Inhibitors and Substrates of Cytochrome P450 3A4 (AID 884; active means well fitted curve in the direction sought with a large enough effect; an effect the other way counts as inactive or inconclusive; further: potency means the concentration at half of the fitted maximal effect; nearly all actives have a fitted effect of over 50% in size). To be noted: recombinant CYP3A4, Luciferin-PPXE luminescence; series mostly up to 57.1 µM. The gist of the method: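 20 nM human CYP3A4 with 25 uM Luciferin-PPXE (at KM) in 200 mM KPO4, preincubated 10 min with compound; NADPH regeneration started a 60 min RT reaction. Luciferin detected by luminescence, normalized to 57 uM ketoconazole as full inhibition.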
Cytochrome P450 3A4 (Homo sapiens), sequence (P08684 whole entry, looked up): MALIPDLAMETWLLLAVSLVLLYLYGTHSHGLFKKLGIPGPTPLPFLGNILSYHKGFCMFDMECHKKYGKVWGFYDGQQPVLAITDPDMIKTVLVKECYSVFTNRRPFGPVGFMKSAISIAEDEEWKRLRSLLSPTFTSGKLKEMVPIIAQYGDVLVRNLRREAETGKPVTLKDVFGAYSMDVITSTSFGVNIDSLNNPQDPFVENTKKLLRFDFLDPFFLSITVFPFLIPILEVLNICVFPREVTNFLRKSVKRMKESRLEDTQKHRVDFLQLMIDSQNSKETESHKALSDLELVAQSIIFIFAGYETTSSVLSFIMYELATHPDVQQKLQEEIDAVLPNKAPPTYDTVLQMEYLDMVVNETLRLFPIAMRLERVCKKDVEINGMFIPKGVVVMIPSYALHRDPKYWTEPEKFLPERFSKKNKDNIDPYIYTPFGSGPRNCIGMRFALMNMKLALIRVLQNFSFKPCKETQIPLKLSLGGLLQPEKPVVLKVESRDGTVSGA

Experiment [10] has the same target. Description: qHTS Assay for Activators of Cytochrome P450 3A4 (AID 885; active means well fitted curve in the direction sought with a large enough effect; an effect the other way counts as inactive or inconclusive; further: nearly all actives have a fitted effect of over 65% in size). To be noted: recombinant CYP3A4, Luciferin-PPXE luminescence, 60 min; series mostly up to 57.1 µM. The gist of the method:
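Quantitative HTS format: compounds preincubated with 20nM human CYP3A4 and Luciferin-PPXE substrate at KM, reaction started by NADPH regeneration, stopped after 60 min, luciferase luminescence read 20 min later.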

Experiment [11] is described as follows: qHTS Assay for Identification of Small Molecule Agonists for Hypoxia Response Element Signaling Pathway (AID 914; active means well fitted activation curve with a large enough effect in the signal ratio, with a control signal flat, not every such curve was filed as active; the % refers to the signal ratio; further: potency means the concentration at half of the fitted maximal effect). The note with it: ME-180 HRE-bla reporter, beta-lactamase ratio, CoCl2, 17 h; activation: hits give high values. The gist of the method:
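Reporter activity (beta-lactamase, CCF4 460nm/530nm ratio) in HRE-bla ME-180 cells is recorded after 17 h compound exposure with EC50 CoCl2 at 37 degrees Celsius. AC50 values come from titration data.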

A short description of experiment [12]: Primary qHTS for small molecule stabilizers of the endoplasmic reticulum resident proteome: Secreted ER Calcium Modulated Protein (SERCaMP) assay (AID 1508630; active means well fitted curve in the direction sought with a large enough effect; an effect the other way counts as inactive or inconclusive; further: on the % scale 0 is the no-effect control and ±100 the full control effect). The note with it: SH-SY5Y GLuc-SERCaMP (Gaussia luciferase released on ER calcium loss) secretion, thapsigargin, luminescence; series mostly up to 38.4 µM. A digest of the protocol:
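GLuc-SERCaMP-expressing SH-SY5Y cells, pretreated 16 h with compound, are challenged with thapsigargin to empty ER calcium stores; after 4 h, coelenterazine is added directly to the medium and luminescence is imaged.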

Experiment [13] can be described thus: Stat Signaling Pathway (AID 446). To be noted: ME-180 (cervical carcinoma) SIE beta-lactamase reporter, IL-6 stimulated, 5 h; at 7.69 µM (top of the series) unless noted. A digest of the protocol: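 IL-6/STAT signaling read in ME-180 cells via an SIE beta-lactamase reporter. Stimulus was 40 pM IL-6 (its AC50) for 5 hrs, so both activation and inhibition register.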
Experiment [14] concerns the target Cytochrome P450 2C9 (Homo sapiens) (UniProt P11712). The experiment in a line: qHTS Assay for Inhibitors and Substrates of Cytochrome P450 2C9 (AID 883; active means well fitted curve in the direction sought with a large enough effect; an effect the other way counts as inactive or inconclusive; further: nearly all actives have a fitted effect of over 60% in size; further: potency means the concentration at half of the fitted maximal effect). The note with it: recombinant CYP2C9, luciferin-H luminescence, 60 min; series mostly up to 57.1 µM. The gist of the method: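 Luminescent read-out of deoxyluciferin hydroxylation, normalized to 57uM sulphaphenazole (AC100). Reaction: 10nM enzyme, 100uM Luciferin-H (equal to KM), 25mM KPO4, 10 min compound preincubation, then 60 min with NADPH regeneration, both at 37C.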

In experiment [15] the target is Cytochrome P450 2D6 (Homo sapiens) (UniProt P10635). The experiment in a line: qHTS Assay for Inhibitors and Substrates of Cytochrome P450 2D6 (AID 891; active means well fitted curve in the direction sought with a large enough effect; an effect the other way counts as inactive or inconclusive; further: nearly all actives have a fitted effect of over 60% in size; further: potency means the concentration at half of the fitted maximal effect). The note with it: recombinant CYP2D6, luciferin-ME EGE luminescence; series mostly up to 57.1 µM. A digest of the protocol:
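Human CYP2D6 (5 nM) with 30 uM Luciferin-ME EGE (at Km) in 100 mM KPO4, compound preincubated 10 min, then NADPH regeneration system for 60 min at room temperature. Luciferin read by luminescence; normalized to 1.43 uM quinidine.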

Experiment [16] deals with Cytochrome P450 2C19 (Homo sapiens) (UniProt P33261). Description: qHTS Assay for Inhibitors and Substrates of Cytochrome P450 2C19 (AID 899; active means well fitted curve in the direction sought with a large enough effect; an effect the other way counts as inactive or inconclusive; further: nearly all actives have a fitted effect of over 60% in size; further: potency means the concentration at half of the fitted maximal effect). The note with it: recombinant CYP2C19, luciferin-H EGE luminescence; series mostly up to 57.1 µM. A digest of the protocol: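 Luminescence readout of luciferin formed from 10uM Luciferin-H EGE (KM level) by 5 nM CYP2C19 in 50mM KPO4. 60 min NADPH-driven reaction at 37C after 10 min compound preincubation; data scaled to 57uM ketoconazole inhibition.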
Cytochrome P450 2C19 (Homo sapiens), sequence (P33261 whole entry, looked up): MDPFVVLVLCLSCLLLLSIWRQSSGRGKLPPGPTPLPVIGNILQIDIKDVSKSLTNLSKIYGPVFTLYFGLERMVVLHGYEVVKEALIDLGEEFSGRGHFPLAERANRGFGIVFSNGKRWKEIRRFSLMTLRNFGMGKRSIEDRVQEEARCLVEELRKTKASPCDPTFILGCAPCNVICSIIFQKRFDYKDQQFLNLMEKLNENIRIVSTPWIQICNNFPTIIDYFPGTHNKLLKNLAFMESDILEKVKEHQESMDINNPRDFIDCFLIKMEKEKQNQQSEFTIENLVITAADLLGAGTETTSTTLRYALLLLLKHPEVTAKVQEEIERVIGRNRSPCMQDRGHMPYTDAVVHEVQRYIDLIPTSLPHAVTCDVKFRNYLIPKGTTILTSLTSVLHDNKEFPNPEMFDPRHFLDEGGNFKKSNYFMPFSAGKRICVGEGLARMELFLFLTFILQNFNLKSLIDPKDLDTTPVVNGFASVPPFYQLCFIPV

Values without a mark were called inactive. Results filed as inconclusive are left out. Calls of active or inactive are those of the source. Unless noted, the call rests on the fitted dose curve; in most records, active means well fitted curve in either direction with a large enough effect (not every such curve was filed as active); inconclusive means small, poorly fitted or top-dose-only effect, or another doubt; inactive means flat fitted curve, though single readings scatter. Bounds are passed on as bounds.

3',5'-cyclic-AMP phosphodiesterase 4B (Homo sapiens), sequence (Q07343 whole entry, looked up): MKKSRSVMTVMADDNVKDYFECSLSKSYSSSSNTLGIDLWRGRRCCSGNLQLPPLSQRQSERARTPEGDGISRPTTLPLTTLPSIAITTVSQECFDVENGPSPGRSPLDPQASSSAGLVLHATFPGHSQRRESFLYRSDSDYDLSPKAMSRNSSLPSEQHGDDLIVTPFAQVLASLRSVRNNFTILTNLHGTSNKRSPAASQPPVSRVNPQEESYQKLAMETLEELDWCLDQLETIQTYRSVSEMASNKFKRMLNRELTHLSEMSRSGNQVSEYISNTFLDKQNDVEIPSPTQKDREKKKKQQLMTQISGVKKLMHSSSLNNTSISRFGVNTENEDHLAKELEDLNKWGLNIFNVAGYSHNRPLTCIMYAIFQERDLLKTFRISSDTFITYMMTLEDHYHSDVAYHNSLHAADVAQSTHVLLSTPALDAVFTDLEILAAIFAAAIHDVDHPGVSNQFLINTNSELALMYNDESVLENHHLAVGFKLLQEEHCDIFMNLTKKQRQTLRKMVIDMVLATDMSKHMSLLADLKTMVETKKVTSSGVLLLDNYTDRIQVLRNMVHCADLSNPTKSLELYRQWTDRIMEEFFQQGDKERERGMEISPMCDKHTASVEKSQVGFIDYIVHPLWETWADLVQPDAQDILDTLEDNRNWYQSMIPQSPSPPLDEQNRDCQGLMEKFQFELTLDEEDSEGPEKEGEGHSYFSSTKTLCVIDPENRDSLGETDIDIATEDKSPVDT
Lysosomal acid glucosylceramidase (Homo sapiens), sequence (P04062 whole entry, looked up): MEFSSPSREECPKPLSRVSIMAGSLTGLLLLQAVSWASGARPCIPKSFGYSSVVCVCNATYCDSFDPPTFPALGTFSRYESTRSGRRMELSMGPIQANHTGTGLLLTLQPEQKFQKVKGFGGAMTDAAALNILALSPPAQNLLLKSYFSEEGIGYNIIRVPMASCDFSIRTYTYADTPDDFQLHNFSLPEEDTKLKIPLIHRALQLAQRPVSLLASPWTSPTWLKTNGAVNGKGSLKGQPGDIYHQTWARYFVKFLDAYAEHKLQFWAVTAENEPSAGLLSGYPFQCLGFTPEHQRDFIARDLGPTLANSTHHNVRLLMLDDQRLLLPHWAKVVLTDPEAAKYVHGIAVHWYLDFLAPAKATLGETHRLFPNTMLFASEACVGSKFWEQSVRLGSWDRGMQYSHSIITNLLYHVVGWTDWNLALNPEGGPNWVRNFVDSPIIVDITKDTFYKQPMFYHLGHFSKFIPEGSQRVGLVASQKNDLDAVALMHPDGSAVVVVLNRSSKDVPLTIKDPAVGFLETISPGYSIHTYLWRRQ
Cytochrome P450 2C9 (Homo sapiens), sequence (P11712 whole entry, looked up): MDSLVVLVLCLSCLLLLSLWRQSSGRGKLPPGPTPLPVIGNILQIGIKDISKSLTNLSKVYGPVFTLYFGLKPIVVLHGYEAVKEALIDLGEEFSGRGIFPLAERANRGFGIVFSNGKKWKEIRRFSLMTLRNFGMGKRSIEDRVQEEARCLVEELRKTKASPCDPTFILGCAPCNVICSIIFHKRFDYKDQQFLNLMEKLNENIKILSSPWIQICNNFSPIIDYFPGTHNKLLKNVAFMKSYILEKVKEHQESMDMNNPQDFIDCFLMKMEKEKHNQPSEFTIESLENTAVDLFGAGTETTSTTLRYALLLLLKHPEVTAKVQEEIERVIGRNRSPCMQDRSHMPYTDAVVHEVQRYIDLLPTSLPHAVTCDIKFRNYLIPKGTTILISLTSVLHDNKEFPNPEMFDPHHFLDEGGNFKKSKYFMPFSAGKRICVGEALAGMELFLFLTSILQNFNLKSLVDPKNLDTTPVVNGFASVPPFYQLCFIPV
Cytochrome P450 2D6 (Homo sapiens), sequence (P10635 whole entry, looked up): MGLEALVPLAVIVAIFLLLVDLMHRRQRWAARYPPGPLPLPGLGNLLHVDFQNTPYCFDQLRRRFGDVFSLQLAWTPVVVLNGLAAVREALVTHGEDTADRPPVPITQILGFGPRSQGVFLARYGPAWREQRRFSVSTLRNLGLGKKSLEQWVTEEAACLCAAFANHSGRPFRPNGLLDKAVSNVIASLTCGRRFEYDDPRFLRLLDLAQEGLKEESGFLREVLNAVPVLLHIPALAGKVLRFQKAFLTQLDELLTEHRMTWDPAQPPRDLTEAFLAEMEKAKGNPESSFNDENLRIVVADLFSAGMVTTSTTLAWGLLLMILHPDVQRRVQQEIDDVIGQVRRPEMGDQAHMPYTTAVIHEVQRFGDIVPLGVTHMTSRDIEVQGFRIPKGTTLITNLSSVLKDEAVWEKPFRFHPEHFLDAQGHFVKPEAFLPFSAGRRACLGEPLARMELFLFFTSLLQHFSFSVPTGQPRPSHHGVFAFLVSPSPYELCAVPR

Consider `COc1ccc(Oc2ncc3nc(-c4cccs4)c(=O)n(-c4ccccc4)c3n2)cc1`, for which the Potency in [1] is above 11.4 µM; in [3] it was 3.16 µM (active); in experiment [5] it was above 9.22 µM; in [6], above 46 µM; in experiment [9], 2.51 µM (active); in [11] it was 2.51 µM (active). In addition, the activity change, negative = inhibition in [2] was 21.1%; in [4], 8.33%. Further, the Potency entry in experiment [7], in [8] and in experiment [10] was “inactive” throughout. The outcome in experiment [12] was inactive.

On to `O=C(c1ccncc1)N1CCC2(CCCN(Cc3ccccc3)C2)CC1`, for which the results for the Potency in experiment [1] and in experiment [6] were above 11.4 µM and above 46 µM, respectively. The activity change, negative = inhibition in experiment [2] was -9.7%. In addition, the Potency result in experiment [3], in experiment [7], in experiment [8] and in [10] was “inactive” throughout. In addition, the activity, negative = inhibition in [13] is -8.26%. For the same compound, the outcome in experiment [12] was inactive.

Regarding `N#Cc1ccc(CN2CCC3(CC2)CCN(C(=O)c2csnn2)CC3)cc1`, the values for the Potency in experiment [1] and in experiment [6] were above 11.4 µM and above 46 µM, respectively. Besides, the activity change, negative = inhibition in experiment [2] was 3.47%. Moreover, the Potency result in [3], in [7] and in [8] was “inactive” in each case. In [13], the activity, negative = inhibition is -1.95%. In [12], the outcome was inactive.

As to `COc1ccccc1CN1CC2(CCN(S(=O)(=O)c3ccccc3)CC2)C1`, the Potency in [1] is above 11.4 µM; in [6], above 46 µM. Also, the activity change, negative = inhibition in experiment [2] is 18.5%. The Potency entry in experiment [3], in experiment [7], in [8], in experiment [14], in experiment [10] and in experiment [15] was “inactive” in each case. Also, the Potency entry in experiment [16] was “inactive”. For the same compound, the activity, negative = inhibition in experiment [13] is 7.2%. For the same compound, the outcome in [12] was inactive.

For the compound `N#Cc1cccc(-c2nc3cnc(N4CCNCC4)nc3n(C3CC3)c2=O)c1`, the Potency is above 11.4 µM in [1]; 5.01 µM (active) in experiment [3]; above 9.22 µM in [5]; above 46 µM in experiment [6]; 631 nM (active) in experiment [14]. For the same compound, the values for the activity change, negative = inhibition in experiment [2] and in experiment [4] were 13.2% and 26.2%, respectively. Besides, the Potency result in experiment [7], in [8] and in experiment [10] was “inactive” each time. The outcome in experiment [12] was inactive.

As for `O=S(=O)(c1ccccc1)N1CCC2(CCCN(Cc3ccncc3)C2)CC1`, the Potency in experiment [1] is above 11.4 µM; in experiment [3], 12.6 µM (active); in [6] it was above 46 µM; in experiment [9], 3.98 µM (active); in [16] it was 316 nM (active). Besides, the activity change, negative = inhibition in experiment [2] is -20.2%. Besides, in experiment [13], the activity, negative = inhibition was -3.44%. Also, the Potency entry in experiment [7], in experiment [8] and in experiment [10] was “inactive” throughout. Further, the outcome in experiment [12] was inactive.

Take `O=c1c(-c2ccc(F)c(F)c2)nc2cncnc2n1-c1ccccc1`: the Potency in experiment [1] was above 11.4 µM; in [3], 12.6 µM (active); in experiment [5] it was above 9.22 µM; in experiment [6] it was above 46 µM. Moreover, the activity change, negative = inhibition in [2] is -19.9%; in [4] it was 3.06%. The Potency entry in experiment [7] and in experiment [10] was “inactive” throughout. In addition, the result in experiment [12] was inactive.

`O=C(c1csnn1)N1CCC2(CC1)CCN(c1ccccn1)CC2`: the Potency in [1] was above 11.4 µM; in experiment [3], 25.1 µM (active); in experiment [6], above 46 µM. Also, the activity change, negative = inhibition in [2] was 15.4%. Besides, in [13], the activity, negative = inhibition was 4.86%. For the same compound, the Potency entry in experiment [7] and in experiment [8] was “inactive” in each case. The outcome in [12] was inactive.

Consider `N#Cc1ccc(CN2CCCC3(CCN(S(=O)(=O)c4ccccc4)CC3)C2)cc1`, for which the Potency in experiment [1] was above 11.4 µM; in experiment [6] it was above 46 µM; in [9] it was 3.16 µM (active); in experiment [15] it was 631 nM (active). Moreover, the activity change, negative = inhibition in experiment [2] is -11.3%. Besides, the Potency entry in experiment [3], in experiment [7], in experiment [8] and in experiment [10] was “inactive” throughout. Moreover, in [13], the activity, negative = inhibition is -1.86%. In addition, in [12], the outcome was inactive.
